# Shown are actives, neighbours in structure and some others; about 5.1% of the full set was active somewhere.
# S1P4 antag: antagonists of human S1P4 receptor. O95977. S1P4-expressing cells, antagonist mode, reporter read-out. inhibition, % at 4.98 µM. 220,000 tested, 0.26% active. AID 1510; in the data active = inhibition above about 29%;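 also: 0% = wells stimulated with agonist and 100% = vehicle wells without agonist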
# KCC2 mod: modulates chloride dependent transport by human KCC2 | Q9H2X9 | KCC2 cells, thallium flux FluoZin-2 fluorescence | B-score of Tl+ flux slope (higher = more flux/activation; lower = inhibition) at 10 µM | 190,000 tested, 2.2% active | AID 1456;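 active = thallium flux slope and its plate-corrected score both differing from the plate sample mean at a set confidence after two filtering rounds, in either direction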;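 also: slope of fluorescence scaled to starting intensity during 10 to 20 s after thallium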
# RAM inhibit: blocks the yeast RAM network; S. cerevisiae dse1pr::URA3 reporter, 5-FOA growth OD615, 2 d; analog-sensitive cbk1-as2 kinase mutant strain; inhibition, % at 50 µM; 190,000 tested, 1.8% active; AID 868;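 active = inhibition above a set limit, 3 SD over mean compound inhibition, cut at about 8.4% in these data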;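 also: 0% = DMSO-only wells with no growth and 100% = 10 µM 1-NA-PP1 full growth; inhibition rescues growth on 5-FOA so higher OD means more RAM inhibition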
# ROMK primary: modulates human ROMK potassium channel activity; P48048; Tet-inducible ROMK, thallium flux fluorescence; actives lie on both sides; B-score at 10 µM; 130,000 tested, 2% active; AID 1918;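 active = signal ratio slope over the read window, or its plate-corrected B-score, at least 3 SD from the plate mean, either direction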;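 also: B-score of the F/F0 ratio slope over 7 to 12 s after thallium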
# S1P4 agonist: agonists of human S1P4 receptor | O95977 | S1P4-expressing cell line, agonist reporter assay | activation, % at 4.98 µM | 220,000 tested, 0.35% active; in the data active = activation above about 11%;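 also: 0% = DMSO vehicle and 100% = reference agonist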
# S1P3 antag: antagonists of human S1P3 receptor. Q99500. CHO S1P3 NFAT-BLA reporter, FRET fluorescence, antagonist mode. inhibition, % at 4.98 µM. 170,000 tested, 0.27% active. AID 485;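 active = inhibition above the plate cutoff, the mean inhibition of test wells on that plate plus 3 SD, cut at about 28% in these data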;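 also: cells challenged with S1P at its EC80 of 0.8 µM; blue over green emission ratio from cleaved BLA substrate after 4 h stimulation; 0% = S1P-stimulated wells and 100% = unstimulated DMSO-only wells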
# Target sequence (Q99500 whole entry, looked up): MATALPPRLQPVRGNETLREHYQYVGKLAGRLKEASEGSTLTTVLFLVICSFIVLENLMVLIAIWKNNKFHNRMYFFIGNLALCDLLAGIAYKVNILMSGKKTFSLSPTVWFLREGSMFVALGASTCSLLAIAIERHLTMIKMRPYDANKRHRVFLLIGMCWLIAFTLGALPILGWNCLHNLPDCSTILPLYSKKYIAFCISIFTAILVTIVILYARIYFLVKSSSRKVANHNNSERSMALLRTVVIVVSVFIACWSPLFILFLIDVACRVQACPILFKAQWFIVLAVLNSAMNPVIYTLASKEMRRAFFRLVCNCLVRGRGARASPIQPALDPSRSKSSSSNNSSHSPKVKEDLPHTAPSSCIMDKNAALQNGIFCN
# ROMK retest: human ROMK channel modulation, retest confirmation | ROMK thallium flux, fluorescence ratio; stronger effect = lower value | shares compounds with ROMK primary | AID 1917 | 3,000 tested, 54% active | normalized thallium flux (F/F0 slope) at 10 µM;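 active = Flux at 10 µM at least 3 SD below or above vehicle control mean in one or both replicates; inconclusive = no clear call, values can overlap the other calls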
# * = called active by the depositor; u = inconclusive; x = no result given.
SMILES,S1P4 antag,KCC2 mod,RAM inhibit,ROMK primary,S1P4 agonist,S1P3 antag,ROMK retest
Cc1nc(S(=O)(=O)Nc2ccccc2C(=O)NCC2CC2)cn1C,-3.3,0.335,x,0.343,0.1,1.9,x
CC(C)N(C(=O)COC(=O)c1cncc(Br)c1)C(C)C,-13.2,0.0167,-0.4,0.073,-1.8,-5.2,x
CC(C)CCNC(=O)NC(=O)COC(=O)C1=COCCO1,-1.7,-0.574,0.8,0.457,-0.8,-28.3,0.0788
Cc1ccc(OCC(=O)Nc2ccccc2N2CCCC2)c(C)c1,2.7,-0.442,-1.1,0.552,0.8,-4.3,x
COc1cc(C2C(C#N)=C(N)Oc3cc4c(cc32)OCO4)cc(OC)c1OC (stereo not given),17.8,-0.811,-0.1,4.71*,-4.2,16.9,0.0832
Cc1c(C(=O)O)cccc1-c1ccc(/C=N/Nc2ccc(Br)cc2)o1,-1.3,-1.27,1.6,1.65*,0.9,12.6,0.1*
COc1cccc(C(c2nnnn2C(C)(C)C)N2CCN(C3CCCCC3)CC2)c1OC (stereo not given),2.4,x,1.9,-2.44*,1.6,-30.0,u
CCOC(=O)C1=C(O)C(=O)N(c2ccc(S(N)(=O)=O)cc2)C1c1ccccc1 (stereo not given),15.5,-0.0567,-0.9,x,0.1,-22.8,0.0713
Cc1ccc(S(=O)(=O)Nc2ccccc2C(=O)Nc2nc(-c3ccc(F)cc3)cs2)cc1,-10.3,0.721,8.2,x,0.8,-1.4,0.0571*
CCn1c(=O)[nH]c(=O)c2c(N)c(C(=O)c3ccccc3OC)sc21,-13.6,0.73,0.8,3.7*,2.6,-13.2,0.0953
O=C(CC1NCCNC1=O)Nc1cccc([N+](=O)[O-])c1 (stereo not given),-13.4,0.818,1.1,-0.902,-0.4,-16.4,x
COc1cc2c(cc1OC)CN(CC(=O)Nc1ccc(S(=O)(=O)N(C)C)cc1)CC2,-3.2,-0.485,1.9,0.492,0.7,-2.6,x
CCOc1nc2ccccc2cc1C=O,-13.8,-0.0436,-0.6,5.32*,2.1,10.3,0.124*
O=C(COC(=O)c1cccc(NS(=O)(=O)c2ccc(F)c(F)c2)c1)NC(=O)NC1CCCCC1,-18.9,-0.382,4.8,0.872,0.4,-4.6,x
COc1ccccc1/C=C(\C#N)C(=O)Nc1ccc(S(N)(=O)=O)cc1,-0.4,1.96,4.3,-3.34*,1.3,-3.1,0.0607*
COC(=O)c1[nH]c2cccc(OC)c2c1NC(=O)C(C)N1CCC(C)CC1 (stereo not given),-5.5,0.377,-1.1,x,-3.1,x,x
Cc1cc(S(=O)(=O)N(Cc2ccccn2)Cc2ccco2)ccc1-n1cnnn1,-6.1,0.0254,0.3,0.14,0.3,x,x
COc1cc(CN2CCN(C(=O)CC(C)C)CC2)cc(OC)c1OC,-21.1,0.26,0.8,x,-1.1,6.4,0.0943
COc1cc(C)ccc1OCCOCCOc1ccc([N+](=O)[O-])cc1,-23.7,-1.34,0.6,-1.7*,-2.5,0.4,0.0711
CC(C)Oc1ccc(C(=O)Nc2cccc3cccnc23)cc1,10.6,-1.66,6.9,0.514,0.2,1.9,x
CCC(OCC(O)CN1CCN(CCN2C(=O)c3cccc4cccc(c34)C2=O)CC1)c1ccccc1 (stereo not given),-15.8,0.0466,3.8,-3.63*,-0.3,9.8,0.0587*
COc1cc(OC)cc(C(=O)NNC(=O)NC2CCCCC2)c1,-19.2,-0.47,0.6,x,-0.5,x,x
c1ccc(-c2nnc3ccc(N4CCCC4)nn23)cc1,-10.7,-1.31,2.0,x,-0.8,x,x
CCOc1ccc(C(=O)/C=C/Nc2ccc(S(=O)(=O)Nc3onc(C)c3C)cc2)cc1,-5.5,-0.489,5.8,2.75*,0.1,-3.4,0.0887
C=CCNc1nc(-c2ccc(O)c(C(N)=O)c2)cs1,8.8,x,2.9,0.597,-4.0,x,0.0822
SMILES,S1P4 antag,KCC2 mod,RAM inhibit,ROMK primary,S1P4 agonist,S1P3 antag,ROMK retest
N#Cc1c(NC(=O)CN2C(=O)c3ccccc3C2=O)oc(-c2ccccc2)c1-c1ccccc1,3.1,-0.699,x,0.803,0.5,x,x
Cc1cc(NCCCn2ccnc2)n2ncc(-c3ccccc3)c2n1,-14.4,-0.751,1.9,-3.26*,9.2,-14.3,0.0733
O=S(=O)(Nc1nc2c(s1)CCCC2)c1ccc(Br)cc1,0.0,-0.423,0.3,-3.15*,-0.3,x,0.0759
CC(OC(=O)C1CC1)C(=O)Nc1ccc([N+](=O)[O-])cc1Cl (stereo not given),-23.5,x,-0.1,-0.784,1.4,-26.4,x
CCn1nc(C(=O)OC(C(=O)c2c[nH]c3ccccc23)c2ccccc2)c2ccccc2c1=O (stereo not given),10.0,-0.112,2.8,0.56,-1.0,x,x
OCC1(Cc2ccc(Cl)cc2)CCN(Cc2ccc(Oc3ncccn3)cc2)CC1,-12.1,0.0461,1.0,-0.00445,-1.4,9.2,x
Cc1ccc(-c2nnc(CSc3nnc(COc4ccccc4)n3-c3ccccc3)o2)cc1,-9.8,-2.44,6.3,-3.49*,-4.6,18.4,0.0533*
CCOC(=O)CSc1nnc(CNc2ccc(Cl)cc2)n1Cc1ccccc1,-7.2,-3.24,5.1,-3.84*,1.5,x,0.063*
CN(C)/C=C1\SC(=S)N(N2C(=O)C3C4C=CC(C4)C3C2=O)C1=O (stereo not given),-1.7,0.359,1.9,-0.646,-1.3,-5.3,x
O=C(O)c1ccc(OCCn2ccnc2)cc1,8.1,x,-2.0,0.116,1.1,x,0.0732
C=CCc1ccccc1OCC(O)CN1CCN(c2ccc(C)cc2)CC1 (stereo not given),-9.9,-0.619,0.8,-2.59*,4.8,2.6,0.0557*
N=C(N)SCc1cn(-c2ccccc2)nc1-c1ccc(Br)cc1,2.1,0.422,-0.6,-2.13*,0.6,5.2,0.0548*
COc1ccccc1Cn1c(CCCO)nc2ccccc21,3.2,x,-0.1,-3.75*,-2.2,-5.8,u
O=C(C1CCN(Cc2ccc(F)cc2)CC1)N(CCc1ccccc1)Cc1ccccc1,-13.0,-1.13,0.6,-3.45*,1.2,10.9,0.0462*
COCCn1nnnc1C(c1cccc(C(F)(F)F)c1)N1CCN(Cc2ccccc2)CC1 (stereo not given),-0.6,-0.293,-1.1,-3.94*,1.3,x,0.0537*
CCOc1ccc(-c2nn(-c3ccccc3)cc2/C=C2\SC(=S)N(C3CCS(=O)(=O)C3)C2=O)cc1 (stereo not given),-8.7,-0.918,9.3*,-5.43*,-0.1,x,0.0488*
COc1cc(/C=C(/C#N)C(=O)Nc2ccccc2)c(Br)cc1OCc1ccc(C(=O)O)cc1,10.2,-1.33,x,-4.97*,0.3,8.6,0.0551*
CC(C)C1CC(CCNCc2ccc3c(c2)OCO3)(c2ccccc2)CCO1 (stereo not given),0.1,0.767,x,-2.9*,-0.3,4.9,0.0546*
CCCC(c1nnnn1Cc1ccc(F)cc1)N1CCN(C2CCCCC2)CC1 (stereo not given),-4.0,0.58,0.3,x,0.7,-3.9,0.0517*
O=C1CCC2S/C(=C/Nc3ccc(C(F)(F)F)cc3)C(=O)N12 (stereo not given),1.8,x,0.4,0.278,2.8,-6.4,x
N#C/C(=C\c1cccnc1)C(=O)Nc1cccc2ccccc12,-6.7,0.344,-1.6,-2.45*,1.5,-23.5,0.0459*

# Screens as filed in PubChem BioAssay.
